The panel holds about 83,000 compounds, 20% with a hit somewhere; the sample as a whole holds those more often.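 The test compound was applied at a single concentration to cells in 96-well plates for 48 hours, and percent growth was recorded.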 Calls of active or inactive are those of the source.
System: NCI-H226 lung
Experiment: NCI-60 one-dose screen, 48 h (100 = growth as untreated, 0 = no growth, -100 = all killed)
Details: 10 µM unless noted
Description: Growth inhibition of the NCI-H226 human Non-Small Cell Lung tumor cell line is measured as a screen for anti-cancer activity. Cells are grown in 96 well plates and exposed to the test compound for 48 hours. Compounds are tested at a single concentration, which is 10^-5 M for most compounds. The reported endpoint is percent growth (GI% or GIPRCNT), where numbers from 0 - 100% represent growth inhibition, and numbers from -100% - 0 represent cell death. For example, a value of 40 represents 60% growth inhibition. A value of 0 means no net growth occurred over the course of the experiment. A value of -40 indicates 40% of cells at the beginning of the experiment died by the end of the experiment. A value of -100 means all cells are dead at the end of the experiment.
NCI-60 Human Tumor Cell Lines Screen was performed using the standard one-dose NCI protocol, which is described in more detail at https://dtp.cancer.gov/discovery_development/nci-60/default.htm.
Compounds with GIPRCNT values below 10 were considered active. Activity score was based on GIPRCNT using the following formula: […]
Score is 0 for GIPRCNT values of 100 or above, 50 for GIPRCNT values of 0, and 100 for GIPRCNT values of -100.

| Structure (SMILES) | growth |
| --- | --- |
| CN1CC2CCC(C1)C2=O | 103% (inactive) |
| CC(=O)O[C@H]1C[C@H](O[C@H]2[C@@H](O)C[C@H](O[C@H]3[C@@H](O)C[C@H](O[C@H]4CC[C@@]5(C)C(CCC6C5C[C@@H](O)[C@]5(C)[C@@H](C7=CC(=O)OC7)CC[C@]65O)C4)O[C@@H]3C)O[C@@H]2C)O[C@H](C)[C@H]1O[C@@H]1O[C@H](CO)[C@@H](O)[C@H](O)[C@H]1O (stereo not given in full) | -98.6% (active) |
| CC1(C)CC(=O)CC(C)(C)N1N=O | 104% (inactive) |
| CCCCn1cc(C(=O)/C(C#N)=C/c2cc3ccccc3nc2Cl)c2cc(OC)ccc21 | 84.3% (inactive) |
| CNC(=O)Oc1ccccc1-c1ccccc1 | 113% (inactive) |
| COc1ccccc1N1CCN(CCc2c[nH]c3cc4c(cc23)OCO4)CC1 | 79.3% (inactive) |
| CN(Cc1cccnc1)N=O | 92.3% (inactive) |
| O=CN1N=C(c2ccc3c(c2)OCO3)CC1c1sc(N(CCCl)CCCl)nc1Cl (stereo not given) | 95.9% (inactive) |
| N#[N+]c1nc2nc(N)[nH]c(=O)c2[nH]1 | 98% (inactive) |
| C#CC1(O)CCC2(C)C(CCC3C4CCC(=O)C4(C)CCC32)C1 (stereo not given) | 86.4% (inactive) |
| O=[N+]([O-])c1ccc2cnn(CSP(=S)(c3ccccc3)c3ccccc3)c2c1 | 77.4% (inactive) |
| CCC(C)/C=C(C)/C=C/C(=O)c1c(O)c(-c2ccc(O)cc2)c[nH]c1=O (stereo not given) | 91.5% (inactive) |
| Cc1cc(NC(=O)/C=C/c2ccc([N+](=O)[O-])cc2)ccc1S(=O)(=O)F | 105% (inactive) |
| CC(=O)Nc1ccc(Cc2ccc(NC(C)=O)cc2)cc1 | 107% (inactive) |
| OC1(c2ccccc2F)c2ccccc2C2=NCCN21 (stereo not given) | 84.8% (inactive) |
| O1[As]2O[As]3O[As]1O[As](O2)O3 | 0.918% (active) |
| O=[N+]([O-])c1ccc(/C=C/C=C/c2ccc(S(=O)(=O)F)cc2)c(Cl)c1 | 99.8% (inactive) |
| O=C(CCF)c1ccc(O)cc1 | 105% (inactive) |
| O=C(CC1(O)C(=O)Nc2ccc(F)cc21)c1ccc(C(=O)NCC2CCC3(CC2)OOC2(CCCCC2)OO3)cc1 (stereo not given) | 69.3% (inactive) |
| C/C(=N/OC(=O)N(C)C)c1cc(Cl)ccc1Cl | 99.4% (inactive) |

| Structure (SMILES) | growth |
| --- | --- |
| CCOP(=O)(OCC)Oc1ccc(Sc2ccc(OP(=O)(OCC)OCC)cc2)cc1 | 101% (inactive) |
| [N-]=[N+]=NC(C(=O)O)c1ccccc1 (stereo not given) | 125% (inactive) |
| c1ccc([As]=[As]c2ccccc2)cc1 (stereo not given) | 5.17% (active) |
| Cc1cc(CCl)c(C)cc1CCl | 83.3% (inactive) |
| O=S(=O)(F)c1ncnc2nc[nH]c12 | 89.6% (inactive) |
| CN1CCN(C(=O)COc2ccc(/C=C3\CC4C5CC=C6CC(Cl)CCC6(C)C5CCC4(C)C3=O)cc2)CC1 (stereo not given) | 77.2% (inactive) |
| CNC(=O)Oc1cc(C(C)C)ccc1Sc1ccc(C(C)C)cc1OC(=O)NC | 83.2% (inactive) |
| O=C(O)c1nn(Cc2ccc(Cl)cc2)c2ccccc12 | 101% (inactive) |
| CC(C)(C)N(Cc1ccccc1)N=O | 91.7% (inactive) |
| CC(CC(C#N)(c1ccccc1)c1ccccc1)N1CCOCC1 (stereo not given) | 112% (inactive) |
| Clc1ccc(SSC(Cl)(Cl)Cl)cc1 | 110% (inactive) |
| CC[C@@H](C)/C=C(C)/C=C/C(=O)c1c(O)c(-c2ccc(O)cc2)cn(O)c1=O | -1.76% (active) |
| CCCCCCCC(=O)OCC/C=C/C1OC1C1OC(=O)/C=C\C=C\c2nc(oc2C)/C=C(/C)CCC2OC2C1OC(=O)NC(C)=O (stereo not given) | -37.5% (active) |
| N#Cc1ncc(/N=C/c2ccc(N(CCCl)CCCl)cc2)s1 | -19.1% (active) |
| Nc1ccc(N)c2c1Oc1ccccc1O2 | 84.5% (inactive) |
| N#CC1c2ccccc2C=CN1C(=O)c1ccc(N(CCCl)CCCl)cc1 (stereo not given) | 78.2% (inactive) |
| CCC(CC)(c1ccccc1)C(OC(N)=O)c1ccccc1 (stereo not given) | 81.8% (inactive) |
| CC(/C=N/N=C(N)N)=N/N=C(N)N | 97.4% (inactive) |
| S=P(N1CCCCCC1)(N1CC1)N1CC1 | 106% (inactive) |
| COc1cccc2c1C(=O)c1c(O)c3c(c(O)c1C2=O)CC(O)(/C(C)=N/NC(=O)CCC(=O)N/N=C(\C)C1(O)Cc2c(O)c4c(c(O)c2C(OC2CC(N)C(O)C(C)O2)C1)C(=O)c1c(OC)cccc1C4=O)CC3OC1CC(N)C(O)C(C)O1 (stereo not given) | -68.1% [5 µM] (active) |

— PubChem BioAssay (NCI)
